Ten molecules from PubChem BioAssay (Tox21) can be followed below.

Inconclusive results are not listed. Calls of active or inactive are those of the source. Unless noted, the call rests on the fitted dose curve; in most records, active means well fitted curve in the direction sought with a large enough effect in the repeat runs; inconclusive means weak or mixed curves; inactive means no such curve, though single readings can be large; an effect the other way counts as inactive or inconclusive.

Test [1] is described as follows: qHTS assay for small molecule agonists of the p53 signaling pathway - cell viability (AID 651633; calls by dose curve;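 further: p53RE-bla HCT reporter cells with a stable beta-lactamase p53 reporter; series mostly up to about 83 µM; nearly all actives have a fitted effect of over 30% in size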). In short, it runs like this:
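p53RE-bla cells, seeded at 4,000 per well and rested 5 h at 37 C/5% CO2, received compounds in DMSO for 16 h at 37 C. CellTiter-Glo was then added, and luminescence was read after 30 min at room temperature to gauge cytotoxicity.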
Background: Quantitative high-throughput screening tests each substance at several concentrations.

Test [2] can be described thus: qHTS assay for small molecule disruptors of the mitochondrial membrane potential - cell viability (AID 720634; calls by dose curve; further: nearly all actives have a fitted effect of over 20% in size; further: potency means the concentration at half of the fitted maximal effect). In short, it runs like this: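 Measuring cytotoxicity alongside mitochondrial potential, the screen quantified ATP by luminescence in HepG2 cells after 1 hr compound incubation and a 30 min room-temperature CellTiter-Glo step.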
The nature of test [3]: qHTS assay for small molecule disruptors of the mitochondrial membrane potential (AID 720635). Further: potency means the concentration at half of the fitted maximal effect. In short, it runs like this:
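HepG2 cells (2,000/well) attached overnight at 37C, then took compound for 1 hr at 37C, 5% CO2. Mito-MPS dye was added for 30 min; fluorescence was read at 490/535 nm (monomers) and 540/590 nm (aggregates).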

Test [4] is described as follows: qHTS assay to test for compound auto fluorescence at 590 nm (red) in HepG2 cells (AID 720674). In outline:
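Intrinsic compound fluorescence in the red window (Ex/Em 540/590 nm) is measured in attached HepG2 cells exposed for 1 hr, DMSO vehicle as baseline, benchmarked to Rose Bengal sodium.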

The nature of test [5]: qHTS assay to test for compound auto fluorescence at 535 nm (green) in HepG2 cells (AID 720675).
A short description of test [6]: qHTS assay to test for compound auto fluorescence at 460 nm (blue) in HEK293 cells (AID 720678). In outline: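 Cells were seeded and left to adhere for 4-5 hr at 37C. Compounds were then pin-transferred. After an overnight incubation at 37C under 5% CO2, intrinsic fluorescence at 405/460 nm was measured and referenced to triamterene.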
A short description of test [7]: qHTS assay to test for compound auto fluorescence at 590 nm (red) in HEK293 cells (AID 720679). In outline:
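Each well held 2,000 HEK293 cells in medium containing 10% dialyzed FBS. Following 4-5 hr attachment at 37C, 23 nL test compound or DMSO was added; plates sat overnight, and red fluorescence (540/590nm) was recorded.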

Test [8] in a line: qHTS assay to test for compound auto fluorescence at 535 nm (green) in HEK293 cells (AID 720680).
A short description of test [9]: qHTS assay to test for compound auto fluorescence at 460 nm (blue) in HEK293 cell free culture (AID 720681). In outline: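 Test compounds were pinned into cell-free culture medium (DMEM with 10% FBS) and fluorescence was read directly at Ex/Em 405/460 nm. Signals were expressed as fluorescence equivalents of triamterene, with DMSO vehicle as control.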
Test [10] can be described thus: qHTS assay to test for compound auto fluorescence at 535 nm (green) in HEK293 cell free culture (AID 720682). In outline: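 Using fluorescein as calibrant, autofluorescence was quantified at 485/535 nm in cell-free DMEM containing 10% FBS after pintool addition of compound or vehicle.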
Test [11] is described as follows: qHTS assay to test for compound auto fluorescence at 590 nm (red) in HEK293 cell free culture (AID 720683). In outline: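 Tox21 10K library compounds were pinned into cell-free DMEM with 10% FBS and fluorescence was read at excitation 540 nm. Activity is expressed as Rose Bengal sodium equivalency.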
Test [12] can be described thus: qHTS assay to test for compound auto fluorescence at 590 nm (red) in HepG2 cell free culture (AID 720684). In short, it runs like this: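 Red fluorescence (540 nm excitation, 590 nm emission) was measured after compound transfer into cell-free MEM supplemented with 10% FBS. Values are equivalencies against Rose Bengal sodium.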
Test [13] is described as follows: qHTS assay to test for compound auto fluorescence at 460 nm (blue) in HepG2 cell free culture (AID 720685). In short, it runs like this:
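Compound (23 nL) or DMSO pinned into cell-free MEM with 10% FBS; blue fluorescence read at 405/460 nm excitation/emission, expressed as auto-fluorescence equivalency to triamterene.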

A short description of test [14]: qHTS assay to test for compound auto fluorescence at 535 nm (green) in HepG2 cell free culture (AID 720686).
Test [15] in a line: qHTS assay to test for compound auto fluorescence at 460 nm (blue) in HepG2 cells (AID 720687). In short, it runs like this: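 Cells (2,000/well in MEM with 10% FBS) attached overnight at 37 C, then were exposed to compound or DMSO for 1 hr at 37 C, 5% CO2. Fluorescence read at Ex/Em 405/460 nm, expressed as triamterene-equivalent signal.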
Test [16] can be described thus: qHTS assay for small molecules that induce genotoxicity in human embryonic kidney cells expressing luciferase-tagged ATAD5 (AID 651632). Further: nearly all actives have a fitted effect of over 15% in size. In short, it runs like this:
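Reporter cells (HEK293T) express luciferase-tagged ATAD5, a protein that accumulates after DNA damage. Treat 16 hr at 37C/5% CO2, add Amplite, wait 30 min at RT, and read luminescence.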

Test [17] is described as follows: qHTS assay for small molecules that induce genotoxicity in human embryonic kidney cells expressing luciferase-tagged ATAD5 - cell viability (AID 651634; calls by dose curve; further: nearly all actives have a fitted effect of over 25% in size). In outline: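 Seeding of 2,000 HEK293T ATAD5-luciferase cells per well preceded pin-tool compound transfer. Plates sat 15.5 hr at 37C under 5% CO2, then fluorescence was read after 30 min with CellTiter-Fluor.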

Test [18] addresses Glucocorticoid receptor (Homo sapiens) (UniProt P04150). Description: qHTS assay to identify small molecule agonists of the glucocorticoid receptor (GR) signaling pathway (AID 720691; active means well fitted activation curve with a large enough effect in the signal ratio in the repeat runs, not every such curve was filed as active; the % refers to the signal ratio). In short, it runs like this: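 Reporter read-out: fluorescence intensity following 2 h room-temperature LiveBLAzer B/G FRET substrate loading. Prior step: GR-bla HeLa cells held 4 h, then treated 18 h at 37 C.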

Test [19] shares this target. Description: qHTS assay to identify small molecule antagonists of the glucocorticoid receptor (GR) signaling pathway (AID 720692; active means well fitted inhibition curve with a large enough effect in the signal ratio in the repeat runs, not every such curve was filed as active; the % refers to the signal ratio; further: potency means the concentration at half of the fitted maximal effect). In outline:
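Dexamethasone (5 nM final) stimulated a stably integrated GRE-beta-lactamase reporter in HeLa cells during 18 h co-incubation with compounds; signal was quantified as fluorescence intensity of B/G FRET substrate after 2 h.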

Chain of Glucocorticoid receptor (Homo sapiens) (P04150 whole entry, looked up): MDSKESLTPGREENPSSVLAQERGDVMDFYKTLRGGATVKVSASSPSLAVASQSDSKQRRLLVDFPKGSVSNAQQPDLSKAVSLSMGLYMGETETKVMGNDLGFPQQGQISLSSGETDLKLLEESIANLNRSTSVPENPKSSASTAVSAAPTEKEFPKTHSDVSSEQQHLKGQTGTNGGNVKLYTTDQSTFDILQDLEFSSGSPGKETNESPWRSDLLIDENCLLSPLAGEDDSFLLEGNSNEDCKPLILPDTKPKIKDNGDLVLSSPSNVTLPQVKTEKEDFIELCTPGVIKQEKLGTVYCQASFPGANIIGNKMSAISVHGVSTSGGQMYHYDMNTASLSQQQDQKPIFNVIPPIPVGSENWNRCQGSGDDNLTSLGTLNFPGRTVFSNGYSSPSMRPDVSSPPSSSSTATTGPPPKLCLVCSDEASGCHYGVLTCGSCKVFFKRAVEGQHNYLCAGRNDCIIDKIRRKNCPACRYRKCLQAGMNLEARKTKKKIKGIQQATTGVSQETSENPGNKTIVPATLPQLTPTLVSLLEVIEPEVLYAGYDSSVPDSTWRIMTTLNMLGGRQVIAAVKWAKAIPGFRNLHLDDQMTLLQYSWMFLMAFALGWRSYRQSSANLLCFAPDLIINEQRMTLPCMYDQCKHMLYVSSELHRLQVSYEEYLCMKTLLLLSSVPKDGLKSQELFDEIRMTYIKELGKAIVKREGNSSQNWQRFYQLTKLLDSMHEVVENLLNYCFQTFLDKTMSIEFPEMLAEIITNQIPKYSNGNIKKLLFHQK

As for `O=C=Nc1ccc(Cl)cc1`, the Potency result in test [1] is “inactive”. In addition, the Potency in [2] was 21.7 µM (active); in test [3], 0.172 µM (active). Further, the result in test [4], in test [5], in test [6], in test [7], in test [8] and in test [9] was inactive. Moreover, the molecule was called inactive in test [10], in test [11], in [12], in test [13], in test [14] and in test [15].

For `COP(=S)(Oc1cc(Cl)c(Br)cc1Cl)c1ccccc1` (stereo unspecified), the Potency entry in test [16] and in [17] was “inactive” each time. In addition, the Potency in [2] and in test [3] was 48.6 µM (active) each time. The molecule was called inactive in [4], in test [5], in [7], in test [8], in test [9] and in test [10]. Besides, the molecule was classed as inactive in test [11], in [12], in test [13], in [14] and in [15].

As to `BrCC(Br)C1CCC(Br)C(Br)C1` (stereo unspecified), the Potency result in test [1], in [17] and in test [2] was “inactive” in each case. Also, in [3], the Potency is 27.2 µM (active). Besides, the result in [4], in test [5], in [7], in test [8], in test [9] and in test [10] was inactive. The molecule was called inactive in test [11], in test [12], in test [13], in test [14], in [15] and in test [18].

As to `CO/N=C(/C(=O)OC)c1ccccc1COc1ccccc1C`, the Potency result in test [16] and in test [17] was “inactive” each time. The molecule was classed as inactive in [4], in test [5], in [6], in test [7], in [8] and in test [9]. The outcome in test [10], in test [11], in test [12], in test [13], in test [14] and in [15] was inactive.

`O=C(NC(=O)c1c(F)cccc1F)Nc1ccc(OC(F)(F)C(F)OC(F)(F)F)c(Cl)c1` (stereo unspecified): the Potency result in [16], in [17], in test [2] and in test [19] was “inactive” each time. In addition, the outcome in [4], in test [5], in [6], in test [7], in test [8] and in test [9] was inactive. Also, the outcome in test [10], in test [11], in test [12], in [13], in test [14] and in test [15] was inactive.

Consider `O=C(O)C(F)(F)C(F)(F)C(F)(F)C(F)(F)C(F)(F)C(F)(F)C(F)(F)C(F)(F)C(F)(F)F`, for which the Potency entry in test [16], in [17], in [2] and in test [19] was “inactive” in each case. For the same molecule, the outcome in test [4], in test [5], in test [6], in test [7], in test [8] and in test [9] was inactive. In addition, the outcome in test [10], in test [11], in test [12], in test [13], in test [14] and in [15] was inactive. In addition, the call in test [18] was inactive.

As to `C=CCN1CC[C@]23c4c5ccc(O)c4O[C@H]2C(=O)CC[C@@]3(O)[C@H]1C5`, the Potency entry in [1], in test [17], in [2] and in [3] was “inactive” in each case. Further, the molecule was classed as inactive in [4], in test [5], in test [6], in test [7], in [8] and in test [9]. Besides, the call in test [10], in test [11], in [12], in test [13], in test [14] and in test [15] was inactive.

Turning to `O=C1c2ccccc2C(=O)C1C(=O)C(c1ccccc1)c1ccccc1`, the Potency entry in test [16], in test [17] and in test [2] was “inactive” each time. Further, the Potency in [3] is 21.1 µM (active); in [19], 21.3 µM (active). Also, the result in test [4], in [5], in [6], in test [7], in test [8] and in test [9] was inactive. For the same molecule, the molecule was called inactive in test [10], in [11], in test [12], in test [13], in test [14] and in test [15].

`O=C(Nc1ccccc1)Nc1ccnc(Cl)c1`: the Potency entry in test [16], in [1] and in [2] was “inactive” each time. Also, the molecule was classed as inactive in test [4], in test [5], in [6], in [7], in [8] and in test [9]. Moreover, the molecule was classed as inactive in [10], in test [11], in test [12], in test [13], in test [14] and in test [15]. Besides, in test [19], the Potency is 54.9 µM (active).

In the case of `CC1(C)CCC(Cc2ccc(Cl)cc2)C1(O)Cn1cncn1` (stereo unspecified), the Potency result in test [16] is “inactive”. Moreover, the Potency in test [2] and in [3] was 54.5 µM (active) in each case. For the same molecule, the call in test [4], in test [5], in [7], in [8], in [9] and in [10] was inactive. The molecule was classed as inactive in [11], in test [12], in test [13], in test [14] and in test [15].
